Measured values taken from PubChem BioAssay (NCI).
Compounds without any hit were thinned out: in the full panel of roughly 79,000, 15% have a hit. Unmarked numbers belong to inactive results. Calls of active or inactive are those of the source. Rule as the data show it: active = growth inhibition above about 70%; inactive = the rest. Residues, ends and D or L forms follow the SMILES beside them. *: point of attachment. Fmoc = O=C(OCC1c2ccccc2-c2ccccc21)*; Boc = CC(C)(C)OC(=O)*

Test: NCI Yeast Anticancer Drug Screen. Data for the bub3 strain (AID 167)
Settings: S. cerevisiae bub3 mutant strain, at 100.0 µM, stronger effect = higher value
In short: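 Part of a panel of yeast mutants defective in DNA damage repair or cell cycle regulation. Each strain is grown with compound, and inhibition is calculated relative to solvent-treated cultures.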

With CC(C)C(=O)CC(Sc1ccc(N)cc1)c1ccccc1 (centres undefined) the growth inhibition was 92% (active).
In the case of CC(C)OP(=O)(OC(C)C)/C(Cl)=N/Nc1ccc([N+](=O)[O-])cc1, the growth inhibition is reported as 95% (active).
With O=[N+]([O-])c1cc(Cl)ccc1S(=O)(=O)c1ccc(Cl)cc1[N+](=O)[O-] the growth inhibition was 90% (active).
In the case of CCCCCCNCCCNc1c2cc(OC)ccc2nc2cccc([N+](=O)[O-])c12, the growth inhibition is reported as 95% (active).
With CN(C)CCNCCCNc1c2ccccc2nc2cccc([N+](=O)[O-])c12 the growth inhibition was 80% (active).
With CCC[CH2][Ge]([CH2]CCC)([CH2]CCC)[O]C(=O)C(O)c1ccccc1 (centres undefined) the growth inhibition was 99% (active).
For O=C1c2ccccc2N2OC3(N4CCCC4)CCCCC3C12c1ccccc1 (centres undefined), the growth inhibition was 98% (active).
For COc1cccc(/C=C2\S/C(=N/Nc3nc(-c4ccc([N+](=O)[O-])cc4)cs3)NC2=O)c1O, the growth inhibition was 94% (active).
With OC(Cc1cccc2ccccc12)CN1CCC(c2ccccc2)CC1 (centres undefined) the growth inhibition was 97% (active).
In the case of C1=CCN([B-](c2ccccc2)[C+]2CCCCC2)C=C1, the growth inhibition is reported as 97% (active).
For O=[N+]([O-])c1cc[n+]([O-])c(Cl)c1, the growth inhibition was 99% (active).
In the case of CC1(C)CC(=O)C(C(=O)Nc2cccs2)=C(O)C1, the growth inhibition is reported as 99% (active).
For COc1ccc(C(C)c2cc3c(cc2OCC(C)=O)OCO3)cc1 (centres undefined), the growth inhibition was 86% (active).
With CC1=NN(C(=O)c2ccccc2O)C(=O)/C1=C/c1ccco1 the growth inhibition was 97% (active).
In the case of O=C1C=C(Br)C(=O)c2ccccc21, the growth inhibition is reported as 99% (active).
For C[N+](C)([O-])CCCNc1c2ccccc2nc2cccc([N+](=O)[O-])c12, the growth inhibition was 95% (active).
In the case of Cc1cccc2c(NCCCN(C)C)c3c([N+](=O)[O-])ccc(C)c3nc12, the growth inhibition is reported as 96% (active).
For C[n+]1c(-c2ccc(/C=N/NC(=O)c3ccc(C(=O)N/N=C/c4ccc(-c5cn6ccccc6[n+]5C)cc4)cc3)cc2)cn2ccccc21, the growth inhibition was 76% (active).
In the case of O=C(c1ccccc1)[C@H]1Nc2ccc(Cl)cc2[C@H]2OCCC[C@@H]12, the growth inhibition is reported as 95% (active).
In the case of O=S(=O)(c1cccc(C(F)(F)F)c1)N1c2ccccc2-n2cccc2C1c1cccnc1 (centres undefined), the growth inhibition is reported as 90% (active).

First: N#CCC(=O)N/N=C(\c1ccccc1)C(c1ccccc1)C1(O)C(=O)Nc2c(Cl)ccc(Cl)c21 (centres undefined)
Second: OC1(c2ccccc2)C2CC=CC2C1(c1ccccc1)c1ccccc1 (centres undefined)
The growth inhibition of the first is lower: 24% for the first, 27% for the second.

Compared with COc1ccc(-c2cc(-c3cc(C)cc(Cl)c3O)nc3[nH]c(=S)[nH]c(=S)c23)cc1, CCN(CC)CCCNc1ccc([N+](=O)[O-])c2nc3ccc(OC)cc3c(NCCCN(CC)CC)c12 is lower in growth inhibition: 58% for the first, -4% for the second.

Going from O=[N+]([O-])c1ccc(/C=C\c2ccc3c(c2)OCO3)c([N+](=O)[O-])c1 to CC1(C)OC(=O)C(=Cc2ccc([N+](=O)[O-])s2)C(=O)O1, the growth inhibition falls from 68% to 5%.

First: CC(C)OC(=O)NNc1cc(Cl)ccc1Cl
Second: CCCNC(=O)OCc1c(COC(=O)NCCC)c(-c2ccc(Cl)c(Cl)c2)n2c1CCC2
The growth inhibition of the first is lower: 47% for the first, 48% for the second.

First: Cc1oc2ccccc2c(=O)c1Cn1nnc2ccccc21
Second: O=C(NO)c1coc2ccccc2c1=O
The growth inhibition of the first is higher: 67% for the first, -5% for the second.

First: O=S(=O)(c1ccccc1)N1CN2CN(C1)CN(S(=O)(=O)c1ccccc1)C2
Second: CC(C)(C)OC(=O)NCCCCC(NC(=O)C(Cc1c[nH]c2ccccc12)NC(=O)OCC1c2ccccc2-c2ccccc21)C(=O)O (centres undefined) (Fmoc-Trp-Lys(Boc)-OH; configuration not given here)
The growth inhibition of the first is lower: -21% for the first, 59% for the second.

Going from CCN(CC)CCC(=O)Nc1ccc2sc3ccccc3c(=O)c2n1 to COc1cc([N+](=O)[O-])c2ncccc2c1Br, the growth inhibition falls from -5% to -18%.

Work on O=[N+]([O-])c1ccc2nc(=S)[nH]n2c1 yielded a growth inhibition of 65%.

Test: NCI Yeast Anticancer Drug Screen. Data for the wt2 strain (AID 169);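 also: 0% = growth of vehicle-treated yeast cultures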
Settings: S. cerevisiae wt2 strain growth inhibition; at 1.2 µM; stronger effect = higher value
In short: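 The panel's yeast strains carry defined changes in DNA repair or cell cycle genes. Each strain is grown with compound, and growth loss is scored relative to vehicle.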

First: CC(C)C(=O)CC(Sc1ccc(N)cc1)c1ccccc1 (centres undefined)
Second: N#CCC(=O)N/N=C(\c1ccccc1)C(c1ccccc1)C1(O)C(=O)Nc2c(Cl)ccc(Cl)c21 (centres undefined)
The growth inhibition of the first is lower: -2% for the first, 0% for the second.

Going from CC(C)OP(=O)(OC(C)C)/C(Cl)=N/Nc1ccc([N+](=O)[O-])cc1 to COc1cccc(/C=C2\S/C(=N/Nc3nc(-c4ccc([N+](=O)[O-])cc4)cs3)NC2=O)c1O, the growth inhibition falls from 3% to -2%.

First: O=[N+]([O-])c1cc(Cl)ccc1S(=O)(=O)c1ccc(Cl)cc1[N+](=O)[O-]
Second: O=[N+]([O-])c1ccc(/C=C\c2ccc3c(c2)OCO3)c([N+](=O)[O-])c1
The growth inhibition of the first is higher: 0% for the first, -2% for the second.

CCCCCCNCCCNc1c2cc(OC)ccc2nc2cccc([N+](=O)[O-])c12 and CN(C)CCNCCCNc1c2ccccc2nc2cccc([N+](=O)[O-])c12 are the same in growth inhibition: 0% for the first, 0% for the second.

CCC[CH2][Ge]([CH2]CCC)([CH2]CCC)[O]C(=O)C(O)c1ccccc1 (centres undefined) and CCN(CC)CCCNc1ccc([N+](=O)[O-])c2nc3ccc(OC)cc3c(NCCCN(CC)CC)c12 are the same in growth inhibition: -2% for the first, -2% for the second.

First: COc1ccc(-c2cc(-c3cc(C)cc(Cl)c3O)nc3[nH]c(=S)[nH]c(=S)c23)cc1
Second: COc1ccc(C(C)c2cc3c(cc2OCC(C)=O)OCO3)cc1 (centres undefined)
The growth inhibition of the first is higher: 0% for the first, -3% for the second.

Compared with O=C1c2ccccc2N2OC3(N4CCCC4)CCCCC3C12c1ccccc1 (centres undefined), OC(Cc1cccc2ccccc12)CN1CCC(c2ccccc2)CC1 (centres undefined) is higher in growth inhibition: -18% for the first, 50% for the second.

First: CC(C)OC(=O)NNc1cc(Cl)ccc1Cl
Second: CCCNC(=O)OCc1c(COC(=O)NCCC)c(-c2ccc(Cl)c(Cl)c2)n2c1CCC2
The growth inhibition of the first is higher: 3% for the first, -36% for the second.

Compared with Cc1oc2ccccc2c(=O)c1Cn1nnc2ccccc21, CCS(=O)(=O)Nc1ccc(Nc2c3ccccc3nc3ccccc23)c(OC)c1 is lower in growth inhibition: -2% for the first, -47% for the second.

Going from CC1(C)OC(=O)C(=Cc2ccc([N+](=O)[O-])s2)C(=O)O1 to CC1=NN(C(=O)c2ccccc2O)C(=O)/C1=C/c1ccco1, the growth inhibition rises from 0% to 11%.

First: C1=CCN([B-](c2ccccc2)[C+]2CCCCC2)C=C1
Second: O=S(=O)(c1ccccc1)N1CN2CN(C1)CN(S(=O)(=O)c1ccccc1)C2
The growth inhibition of the first is higher: -1% for the first, -9% for the second.

Going from O=[N+]([O-])c1cc[n+]([O-])c(Cl)c1 to O=[N+]([O-])c1ccc2nc(=S)[nH]n2c1, the growth inhibition rises from -55% to -2%.

Going from CC1(C)CC(=O)C(C(=O)Nc2cccs2)=C(O)C1 to O=C(NO)c1coc2ccccc2c1=O, the growth inhibition falls from 4% to -2%.

Compared with O=C1C=C(Br)C(=O)c2ccccc21, COc1cc([N+](=O)[O-])c2ncccc2c1Br is lower in growth inhibition: 13% for the first, -12% for the second.

Compared with C[N+](C)([O-])CCCNc1c2ccccc2nc2cccc([N+](=O)[O-])c12, Cc1cccc2c(NCCCN(C)C)c3c([N+](=O)[O-])ccc(C)c3nc12 is higher in growth inhibition: -1% for the first, 4% for the second.

Compared with OC1(c2ccccc2)C2CC=CC2C1(c1ccccc1)c1ccccc1 (centres undefined), CC(C)(C)OC(=O)NCCCCC(NC(=O)C(Cc1c[nH]c2ccccc12)NC(=O)OCC1c2ccccc2-c2ccccc21)C(=O)O (centres undefined) (Fmoc-Trp-Lys(Boc)-OH; configuration not given here) is higher in growth inhibition: -8% for the first, 0% for the second.

Going from C[n+]1c(-c2ccc(/C=N/NC(=O)c3ccc(C(=O)N/N=C/c4ccc(-c5cn6ccccc6[n+]5C)cc4)cc3)cc2)cn2ccccc21 to CCN(CC)CCC(=O)Nc1ccc2sc3ccccc3c(=O)c2n1, the growth inhibition falls from 13% to -2%.
